Several values for one entry are separate records, joined by “and”; a condition that tells them apart may be missing. Equal values may be shown once. Hit rate of the full screen: of about 410,000 compounds, about 18,000 (4.4%) were called active. Another 7% or so got no clear call; they are omitted. The sample as a whole holds a higher share of actives than the screen did. A number with no mark means an inactive call. Cut-off read from the data, not from the text of the source: active = activity change below about -60%; inconclusive = no clear call, values can overlap the other calls; inactive = above about -39%.
% is set by controls: 0 for no effect and ±100 for the full control effect.

The nature of this assay: qHTS Assay for inhibitors of the human cytomegalovirus (HCMV). The settings on record: HFF cells, HCMV-luciferase reporter, 72 h; at 57.5 µM; hits give low values. In a few lines:
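Steps: HFFs plated, 16 h 37C; compounds added; HCMV-luciferase added to MOI 1 PFU/cell; 72 h 37C; OneGlo reagent, 5 min room temperature; luminescence read, normalized to controls.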
A general note: Quantitative high-throughput screening tests each substance at several concentrations.
Turning to `COc1cccc2cc(-c3nc(Cl)c4c5c(sc4n3)CC(C)CC5)c(=O)oc12` (stereo not drawn), the activity change, negative = inhibition is 7.76%.

Regarding `CCCCC(=O)NC(c1ccc(OC)c(OC)c1)c1ccc2cccnc2c1O` (stereo not drawn), the activity change, negative = inhibition is -103% (active). The figure for `CCOc1ccc(N(CC)C(=O)c2cc3c(=O)oc4ccccc4c3s2)cc1` is 5.06%; for `COc1cc(Cl)ccc1Nc1ncc(C(=O)N2CCN(c3ccccc3OC)CC2)c2ccccc12` it is 9.53%. Regarding `COc1ccc(S(=O)(=O)N2CCCC(C(=O)Nc3ccc(NC(=O)c4ccccn4)cc3)C2)cc1` (stereo not drawn), the activity change, negative = inhibition was 62.8%. With `CN1CCN(S(=O)(=O)c2cccc(C(=O)Nc3cccc(S(N)(=O)=O)c3)c2)CC1` the figure was -17.3%; with `CCOc1ccc(N2C(=O)Nc3ccccc3C2(O)C(=O)NCc2ccco2)cc1` (stereo not drawn), 14.9%. Consider `CC1CCN(CCCNC(=O)CN2C(=O)CSc3ccc(S(=O)(=O)N4CCCCC4)cc32)CC1`, for which the activity change, negative = inhibition is 16.9% and -5.47%. With `Cc1ccc(C)c(N2CCN(Cc3nnc(-c4ccccc4)o3)CC2)c1` the figure was 27.7%. With `Fc1ccc(Nc2nnns2)cc1` the figure was 21.3%; with `CCOC(=O)C1CCCN(C(=O)c2ccc(N(C)C)cc2)CC1` (stereo not drawn), 14.9%; with `COc1ccc(CNc2c(CO)cnc3c2cnn3C)cc1`, -66.6% (active).

With `CCN(CC)c1ccc(C(=O)NNC(=O)CCc2nc3ccccc3c(=O)[nH]2)cc1`, the activity change, negative = inhibition is -64.9% (active). For the compound `CSc1ncccc1C(=O)N1CCCC(CCC(=O)NCc2ccccc2F)C1` (stereo not drawn), the activity change, negative = inhibition is -1.95%. With `CCOC(=O)c1c(C)[nH]c(CCC(=O)NCCCN2CCN(c3cccc(Cl)c3)CC2)c1C` the figure was -37.8%; with `C=C(C)CNC(=S)Nc1ccc(S(=O)(=O)Nc2cnc3ccccc3n2)cc1`, -30.9%; with `Cc1cccc2cc(CN(Cc3cccs3)C(=S)NCc3ccco3)c(=O)[nH]c12`, -16.3%. The figure for `O=C(NC1CC(=O)N(c2ccc(F)cc2)C1)c1ccc(S(=O)(=O)N2CCCC2)cc1` (stereo not drawn) is -23.1%. The figure for `COc1ccccc1Nc1c2c(nc3ccc(NC(=O)/C=C/c4cc(OC)c(OC)c(OC)c4)cc13)CCCC2` is -98.3% (active); for `CN(C)S(=O)(=O)c1cc(C(=O)N2CCC(C(=O)O)(c3ccccc3)CC2)ccc1Cl` it is 14.8%; for `COc1cccc(CNc2nc(C(F)(F)F)nc3ccccc23)c1` it is -73.3% (active).

Turning to `CC(Sc1cccc[n+]1[O-])C(=O)Nc1cccc(S(=O)(=O)N2CCOCC2)c1` (stereo not drawn), the activity change, negative = inhibition was 28.7%. With `CCOc1ccc(-c2cc(C(=O)N/N=C/c3ccc(O)cc3)c3ccccc3n2)cc1` the figure was -83% (active); with `COc1ccc(NC(=O)c2ccc3oc(=O)c(S(=O)(=O)c4ccc(F)cc4)cc3c2)c(OC)c1`, 10.2%. The figure for `O=C(NCc1ccc(Cl)cc1)c1ccc2c(c1)nnn2C1CCCC1` is -1.14%; for `COc1ccc(Cl)cc1NC(=O)C(C)Sc1nc2c(c(=O)[nH]1)CCCC2` (stereo not drawn) it is 12.7%; for `O=C(NC1CCCCC1)c1ccc2c(c1)N(Cc1ccc(Cl)cc1)C(=O)c1ccccc1S2=O` (stereo not drawn) it is 8.53%. The figure for `O=C(c1ccc(N2CCOCC2)c([N+](=O)[O-])c1)N1CCN(c2ccccc2F)CC1` is -77.5% (active); for `CCOc1ccc2[nH]c3nc(SCC(=O)NC4CCCC4)nnc3c2c1` it is -31.8%.

On to `O=C(CC(c1cccs1)N1Cc2ccccc2C1=O)Nc1ccc(F)cc1F` (stereo not drawn), for which the activity change, negative = inhibition is 5.86%.

Consider `CCOC(=O)C1C(=O)NCC1c1ccccc1` (stereo not drawn), for which the activity change, negative = inhibition was 25.9%. Regarding `O=C(COC(=O)c1ccccc1C(=O)N1CCN(c2ccccc2)CC1)NCc1ccccc1`, the activity change, negative = inhibition is -62.6% (active). With `O=C(NNC(=O)c1ccccc1[N+](=O)[O-])Nc1ccccc1C(F)(F)F` the figure was -0.175%. The figure for `COc1ccc(NC(=O)C(c2ccccc2)N2Cc3ccccc3C2=O)cc1` (stereo not drawn) is -2.09%. Consider `COc1ccc(-n2nnc(-c3nsc(NC(=O)c4ccc(C)c(C)c4)n3)c2C)cc1Cl`, for which the activity change, negative = inhibition was -9.03%. The figure for `Cc1nc(SCC(=O)N2CCN(c3ccccc3)CC2)[nH]c(=O)c1C` is 17.7%; for `COc1ccc(CNc2nc(-c3ccc(Cl)cc3)cc(C(F)(F)F)n2)cc1` it is -7.09%; for `CCOC(=O)c1[nH]c2c(c1-c1ccccc1)C(=O)CC(c1ccc(Cl)cc1)C2` (stereo not drawn) it is -60.6% (active). The figure for `O=c1oc(-c2ccco2)nc2sc3c(c12)CCCCC3` is 69%; for `COC(=O)c1ccc(C)c(NC(=O)Cn2c(C)csc2=O)c1` it is 0.424%. Take `Cc1cccc(N2CCN(c3ccc(C(=O)O)cc3NC(=O)c3ccccc3F)CC2C)c1` (stereo not drawn): the activity change, negative = inhibition was -4.85%.

Take `Cc1nnc(SCC(=O)N(C(C)C)C(C)C)nc1C`: the activity change, negative = inhibition was -39.9%. With `Cc1c(NC(=S)NC(=O)CCc2ccccc2)c(=O)n(-c2ccccc2)n1C` the figure was -11.5%. With `COc1ccc(NC(=O)CSc2nc3ccccc3n2CC(=O)N2CCCCC2C)cc1` (stereo not drawn), the activity change, negative = inhibition is -20.6%. `O=C(COC(=O)C1(c2ccc(F)cc2)CCCC1)N1CCNC1=O`: the activity change, negative = inhibition was -24.2%. Turning to `CCOC(=O)C1Sc2[nH]c(=O)sc2C(c2ccc(Cl)cc2)C1C(=O)OCC` (stereo not drawn), the activity change, negative = inhibition is -32.8%.

Turning to `Cc1ccc(C)c(N2CCN(C(=O)Cc3c(C(=O)O)c(C)cn3C)CC2)c1`, the activity change, negative = inhibition was 7.89%. As to `Cc1cc(NC(=O)/C=C/C(=O)N(c2ccccc2C)C(C(=O)NC2CCCC2)c2ccc(F)cc2)no1` (stereo not drawn), the activity change, negative = inhibition is -73.5% (active). With `COc1ccc(C)cc1S(=O)(=O)N(CC(=O)Nc1cccc([N+](=O)[O-])c1)c1ccc(C)cc1` the figure was -7.9%; with `CCc1cccc(NC(=O)COC(=O)C2CCN(c3ccc(C(F)(F)F)cn3)CC2)c1`, -14.3%. `Cc1ccc(Nc2c3c(nc4ccccc24)CCC3)cc1`: the activity change, negative = inhibition was -74.2% (active).

Turning to `c1ccc2c(c1)C(=NC1CCCCC1)NC2=NC1CCCCC1`, the activity change, negative = inhibition was -38.8%. With `CN(C)S(=O)(=O)c1ccc(N2CCCC2=O)c([N+](=O)[O-])c1` the figure was -23.4%; with `Cc1ccc(C)c(OCC(=O)Nc2sc3c(c2C#N)CCCC3)c1C`, -17.4%; with `Cc1cccc(NC(=O)c2ccc(F)c(S(=O)(=O)N(C)C3CCCCC3)c2)c1`, -81.6% (active). With `C=C1CCN([C@H](C(=O)NCc2cc(OC)c(OC)c(OC)c2)C(C)C)S(=O)(=O)c2ccccc21` the figure was 9.82%; with `O=C(NCc1ccco1)c1cccc(-c2ccc3nncn3c2)c1`, 15.7%. The figure for `CCOC(=O)c1c(C)[nH]c(C)c1S(=O)(=O)N1CCCC(C(=O)NCc2ccccc2Cl)C1` (stereo not drawn) is -15.8%; for `Cc1ccsc1/C=N/NC(=O)Cc1cc(=O)[nH][nH]1` it is 80.6%.

`Cc1nc(N2CCOCC2)c2c(C)c(C(=O)Nc3ccc(C(F)(F)F)cc3)sc2n1`: the activity change, negative = inhibition was -84.9% (active). With `CCCCOc1ccc(NC(=O)c2cc3c(n(-c4ccc(Cl)cc4)c2=O)CCCC3=O)cc1` the figure was 14.9%. The figure for `CNS(=O)(=O)c1ccc(C(=O)NCC(=O)NCCc2ccc3c(c2)OCCO3)cc1` is -5.01%; for `COc1cc(NC(=O)Nc2ccc(C)cc2)cc([N+](=O)[O-])c1` it is -63.5% (active); for `COc1ccc2oc(=O)c(-c3cn4c(n3)sc3cc(OC)ccc34)cc2c1` it is -16.2%. The figure for `COc1ccccc1CNC(=O)CCn1c(=O)c2ccccc2n(CC(=O)Nc2ccc(Br)cc2F)c1=O` is -12.3%; for `CC(Oc1ccc(Br)cc1)C(=O)NC1CCCCCC1` (stereo not drawn) it is 25.7%; for `COc1ccc(-c2nc3ccccc3c(=O)n2CCc2ccc(O)cc2)cc1` it is -62% (active). In the case of `COc1ccc(C(=O)NCC(c2ccc(N(C)C)cc2)N2CCc3ccccc32)c(OC)c1` (stereo not drawn), the activity change, negative = inhibition is -18.8%.

As to `Cc1c(NC(=O)C(C)Oc2cccc(Cl)c2)c(=O)n(-c2ccccc2)n1C` (stereo not drawn), the activity change, negative = inhibition was -25%. The figure for `COc1ccc(CCn2c(=N)c(C(=O)NCc3ccco3)cc3c(=O)n4cccc(C)c4nc32)cc1` is -83.4% (active); for `O=C(CC1N=C2c3ccccc3N=C(SCc3ccc(F)cc3)N2C1=O)NCc1cccs1` (stereo not drawn) it is 30.3%. The figure for `CCOC(=O)Cn1c(=O)n(-c2ccccc2OC)c2nc(-c3cccc(F)c3)nc(C(N)=O)c21` is 1.14%; for `COc1ccccc1/C=C1\SC(=O)N(CCC(=O)N(C)C2CCS(=O)(=O)C2)C1=O` (stereo not drawn) it is -7.61%; for `CCOC(=O)c1ccc(NC(=O)c2ncn(-c3ccccc3)n2)cc1` it is 43.5%.

Take `CCOc1ccc(Cl)cc1-c1cc(C(=O)NCc2cccs2)[nH]n1`: the activity change, negative = inhibition was 8.26%. The figure for `COc1ccc(S(=O)(=O)N2CCN(C(=O)c3cccs3)CC2)cc1OC` is 1.26%; for `COc1ccc(CNC(=O)c2cc3c(=O)[nH]c4ccc(C)cc4c3s2)c(OC)c1` it is -17.4%; for `CN(CCCC(=O)Nc1nccs1)S(=O)(=O)c1ccc(Cl)cc1` it is -64.7% (active). The figure for `Fc1ccccc1-c1noc2nc(OCc3ccc(OC(F)F)cc3)ccc12` is 7.83%; for `COc1cc(Cl)c(NC(=O)CC(C)S(=O)(=O)c2cc3c(cc2C)NC(=O)CO3)c(OC)c1` (stereo not drawn) it is -4.28%; for `Cc1cc(C)cc(Nc2ncnc3onc(-c4ccc(F)cc4)c23)c1` it is -23.4%. The figure for `O=C(NCC(c1cccnc1)N1CCc2ccccc21)c1cccc(C(F)(F)F)c1` (stereo not drawn) is -36.7%; for `CCC(=O)N1CCc2cc(S(=O)(=O)NC(Cc3ccccc3)C(=O)NCc3ccc(C)cc3)ccc21` (stereo not drawn) it is 5.04%; for `CN(c1ccccc1)S(=O)(=O)c1cc(C(=O)Nc2nc3ccccc3[nH]2)ccc1Cl` it is -61.3% (active).

Regarding `COc1cc(Br)cc2cc(S(=O)(=O)c3ccccc3)c(=O)oc12`, the activity change, negative = inhibition was 14.3%. With `CCNC(=O)C1(C)CCCN1C(=O)c1ccc(N(C)C)cc1` (stereo not drawn) the figure was -8.81%; with `CC1=C(C(=O)N(C(C)C)C(C)C)CC(CC(=O)NCCCCc2ccccc2)C(=O)N1CCC1=CCCCC1` (stereo not drawn), -112% (active); with `Cc1nn(C)c(C)c1CN(C(=O)CCc1nnc(Cc2c[nH]c3ccccc23)o1)C(C)C`, 9.02%.

For the origin of these results see PubChem BioAssay AID1259415 (National Center for Advancing Translational Sciences (NCATS), 2018).
